From PubChem
G9a block: G9a (human) methyltransferase inhibition; Potency, µM (titrated, usually from 102 µM), without a hit: top-dose activity, negative = inhibition, usual class: inhibitors; hit rate 8.8% among 350,000; G9a H3K9 monomethylation, AlphaScreen, 2 h; Q96KQ7; note: % is set by controls: 0 for no effect and ±100 for the full control effect; nearly all actives have a fitted effect of over 75% in size
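Step 1: enzyme (final 20 nM) with compound, 15 min RT. Step 2: substrate peptide 500 nM and SAM 20 uM, 2 h RT. Step 3: anti-H3K9me1 antibody and AlphaScreen beads, 10 min, then plate read.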
BAZ2B inh: inhibitors of human BAZ2B bromodomain. AlphaScreen BAZ2B-H3K14Ac peptide displacement. Q9UIF8. hit rate 4.4% among 360,000. Potency, µM (doses to about 114 µM), for the others: at the highest dose activity change, negative = inhibition, hits mostly inhibitors; note: % is set by controls: 0 for no effect and ±100 for the full control effect; nearly all actives have a fitted effect of over 60% in size
Target sequence (Q9UIF8 whole entry, looked up): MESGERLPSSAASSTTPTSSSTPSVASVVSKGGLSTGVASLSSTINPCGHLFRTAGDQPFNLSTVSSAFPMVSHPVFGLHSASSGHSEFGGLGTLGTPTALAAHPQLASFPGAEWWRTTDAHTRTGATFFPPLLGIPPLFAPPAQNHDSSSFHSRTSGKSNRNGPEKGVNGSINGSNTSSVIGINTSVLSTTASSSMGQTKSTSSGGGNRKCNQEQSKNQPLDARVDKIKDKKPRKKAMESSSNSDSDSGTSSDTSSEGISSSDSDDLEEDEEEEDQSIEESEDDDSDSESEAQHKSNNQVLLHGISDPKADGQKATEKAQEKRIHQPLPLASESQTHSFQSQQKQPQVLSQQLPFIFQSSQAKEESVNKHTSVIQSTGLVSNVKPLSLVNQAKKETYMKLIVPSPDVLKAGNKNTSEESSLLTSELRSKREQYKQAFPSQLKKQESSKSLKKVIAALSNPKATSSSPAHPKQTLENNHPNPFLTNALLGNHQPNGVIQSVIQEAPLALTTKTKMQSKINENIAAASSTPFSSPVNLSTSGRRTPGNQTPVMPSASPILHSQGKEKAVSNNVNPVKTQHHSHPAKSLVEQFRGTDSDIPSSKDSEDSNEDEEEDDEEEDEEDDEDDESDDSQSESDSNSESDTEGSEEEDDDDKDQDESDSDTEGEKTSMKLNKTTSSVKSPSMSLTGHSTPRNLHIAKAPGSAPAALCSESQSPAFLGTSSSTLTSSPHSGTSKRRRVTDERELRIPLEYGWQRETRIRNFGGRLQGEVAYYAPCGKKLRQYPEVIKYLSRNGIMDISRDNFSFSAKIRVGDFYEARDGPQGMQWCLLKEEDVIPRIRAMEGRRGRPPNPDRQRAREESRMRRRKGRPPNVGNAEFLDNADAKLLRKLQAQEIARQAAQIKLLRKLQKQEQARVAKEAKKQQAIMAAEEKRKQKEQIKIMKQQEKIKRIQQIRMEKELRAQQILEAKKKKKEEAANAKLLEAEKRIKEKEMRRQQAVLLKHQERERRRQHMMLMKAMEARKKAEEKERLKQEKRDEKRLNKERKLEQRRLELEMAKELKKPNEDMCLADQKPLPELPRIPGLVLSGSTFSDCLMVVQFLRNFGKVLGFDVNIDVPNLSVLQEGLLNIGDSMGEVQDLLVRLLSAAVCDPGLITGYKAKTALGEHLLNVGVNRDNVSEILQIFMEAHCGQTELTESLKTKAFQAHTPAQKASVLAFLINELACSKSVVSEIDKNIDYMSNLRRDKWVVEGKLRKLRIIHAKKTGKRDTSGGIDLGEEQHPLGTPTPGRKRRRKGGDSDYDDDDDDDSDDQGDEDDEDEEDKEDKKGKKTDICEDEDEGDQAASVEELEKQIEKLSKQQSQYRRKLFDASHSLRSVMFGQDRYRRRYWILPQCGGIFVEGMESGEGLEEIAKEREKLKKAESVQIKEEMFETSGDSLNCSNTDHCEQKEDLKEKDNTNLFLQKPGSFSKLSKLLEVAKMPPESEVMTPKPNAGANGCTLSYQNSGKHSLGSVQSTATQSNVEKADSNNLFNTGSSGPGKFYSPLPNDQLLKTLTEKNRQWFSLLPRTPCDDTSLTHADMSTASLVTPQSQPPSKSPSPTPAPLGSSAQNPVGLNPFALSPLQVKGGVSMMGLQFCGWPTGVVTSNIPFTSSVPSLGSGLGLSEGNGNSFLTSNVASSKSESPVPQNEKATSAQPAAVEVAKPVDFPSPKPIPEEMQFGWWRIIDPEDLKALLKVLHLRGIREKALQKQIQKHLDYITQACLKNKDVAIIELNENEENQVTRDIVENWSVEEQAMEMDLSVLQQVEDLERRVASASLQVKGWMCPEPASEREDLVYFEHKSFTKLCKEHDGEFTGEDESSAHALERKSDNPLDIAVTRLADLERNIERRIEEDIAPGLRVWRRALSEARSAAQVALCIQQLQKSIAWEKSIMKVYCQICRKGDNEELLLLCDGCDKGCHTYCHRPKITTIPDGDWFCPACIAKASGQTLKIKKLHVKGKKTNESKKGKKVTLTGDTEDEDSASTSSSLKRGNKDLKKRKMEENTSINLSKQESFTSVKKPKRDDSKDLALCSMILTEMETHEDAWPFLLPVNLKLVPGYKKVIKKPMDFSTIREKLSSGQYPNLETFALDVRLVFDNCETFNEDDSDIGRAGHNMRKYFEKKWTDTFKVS
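BAZ2B (50 nM) with biotin-H3(5-23)K14Ac peptide (50 nM) in PBS pH 7.4, 0.01% Tween-20, preformed 30 min, then compound 30 min at room temperature; top concentration 110uM. AlphaScreen streptavidin donor/nickel chelate acceptor beads (10 ug/mL final), 20 min dark, signal read.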
JMJD2A Tudor inh: inhibitors of human JMJD2A Tudor domain; AlphaScreen JMJD2A-Tudor / H3K4me3 peptide binding; hit rate 4.4% among 390,000; O75164; Potency, µM (titrated, usually from 114 µM), inactives show top-dose activity change, negative = inhibition, usual class: inhibitors; note: % is set by controls: 0 for no effect and ±100 for the full control effect; nearly all actives have a fitted effect of over 50% in size
Sfp inh: Sfp phosphopantetheinyl transferase inhibition | hit rate 3.5% among 310,000 | Biochemical Sfp PPTase activity, qHTS | Potency, µM, inactives show largest response in the series, negative = inhibition, usual class: inhibitors | Q9F4F7;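 note: the enzyme is Sfp with the accession as filed and its product quenches rhodamine fluorescence; 0% = enzyme reaction without inhibitor and -100% = no enzyme wells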
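Sfp 15 nM + cpd, 15 min RT; start w/ rhodamine-CoA 5 uM, BHQ-2-YbbR 12.5 uM (final); 50 mM Hepes pH 7.6, 10 mM MgCl2, 0.01% NP-40, 0.01% BSA; read 525/598 nm at 0 and 30 min.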
HP1b chromo inh: HP1-beta chromodomain-methylated histone interaction inhibition; P83916; AlphaScreen HP1-beta / biotin-H3K9me3 peptide binding; Potency, µM (doses to about 114 µM), for the others: top-dose activity change, negative = inhibition, actives largely listed as inhibitors; hit rate 0.56% among 390,000; note: nearly all actives have a fitted effect of over 70% in size
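AlphaScreen: HP1-beta (50 nM) preformed 30 min with biotin-H3(1-18)K9me3 peptide (50 nM) in PBS pH 7.4, 0.01% Tween-20. Compound added for 30 min at RT, then streptavidin donor/nickel chelate acceptor beads (10 ug/mL) for 30 min.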
L3MBTL1 block: inhibitors of human L3MBTL1. AlphaScreen L3MBTL1–H3K9me1 peptide binding. hit rate 0.66% among 230,000. Potency, µM (doses to about 57.1 µM), for the others: at the top dose activity, negative = inhibition, actives largely listed as inhibitors. Q9Y468; note: % is set by controls: 0 for no effect and ±100 for the full control effect; nearly all actives have a fitted effect of over 60% in size
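Displacement of a biotinylated histone H3(1-15) peptide monomethylated at Lys9 (75 nM) from L3MBTL1 (50 nM) was measured by AlphaScreen after a 30 min room-temperature compound incubation; cefsulodin titration served as intraplate control.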
The depositor's hits bear a star; ? = inconclusive; . = not tested or not shown; ! = not confirmed by another sample; [ ] = dose if it differs, or a comment. Compounds with a hit are over-represented: about 12% of the library has one in this group of screens. Calls come from the whole dose curve; as a rule, active = well fitted curve in the direction sought with a large enough effect; inconclusive = small, poorly fitted or top-dose-only effect, or another doubt; inactive = no such curve, though single readings can be large; an effect the other way counts as inactive or inconclusive. Potency is the fitted concentration of half-maximal effect.

SMILES	G9a block	BAZ2B inh	JMJD2A Tudor inh	Sfp inh	HP1b chromo inh	L3MBTL1 block
O=C(O)c1nc2ccccc2nc1C(=O)O	?	79µM*	20µM*	-8%	-20%	-1%
COCCn1c(N/N=C(C)/C=C/c2ccccc2)nc2c1c(=O)[nH]c(=O)n2C	.	-13%	.	40µM*	.	3%
NS(=O)(=O)c1ccc(CCNC(=O)c2ccc3ccccc3n2)cc1	0%	-12%	-6%[57.1 µM]	16%	15%	3%
CCOC(=O)COc1ccc(C)cc1C(=O)c1ccn2nc(-c3ccc(F)cc3)cc2n1	6%[59 µM]	-3%	4%	.	45%	.
COc1ccc(C(=O)Nc2ccc3oc(-c4cc(Cl)ccc4Cl)nc3c2)cc1Br	-4%[59 µM]	-2%	?	.	1%	.
COc1ccccc1CN1COc2ccc3c(C)cc(=O)oc3c2C1	?	-17%	-2%	.	30%	.
O=C(CC1N=C2c3ccccc3N=C(SCc3ccc(Cl)cc3)N2C1=O)NCc1ccco1 (stereo not drawn)	50µM*	?	?	?	-12%	-6%
O=C(Nc1ccccc1N1CCCCC1)c1ccc(-c2ccc(Cl)cc2)o1	-8%[59 µM]	-24%	?	-11%	6%	2%
CCCCC(=O)NC(c1ccc(Cl)cc1)c1ccc2cccnc2c1O (stereo not drawn)	.	.	56µM*	.	12%	.
O=C(Cn1cnc([N+](=O)[O-])n1)N/N=C/c1cc(Cl)ccc1O	8%	28µM*	32µM*	21%	19%	18µM*
CCCc1nc(SC)ncc1C(=O)N1CCN(c2ccc(Cl)cc2)CC1	-1%[59 µM]	0%	-27%	.	10%	.
COc1cc(-c2noc(C)c2/C=C/c2ccc(C(=O)O)cc2)cc(OC)c1OC	.	?	71µM*	-2%	3%	?
Cc1ccc(Cl)cc1N1CCN(S(=O)(=O)c2ccc3c(c2)CCN3C(=O)C2CCC2)CC1	-5%[59 µM]	.	-6%	.	45%	.
O=C(CCCN=C1NS(=O)(=O)c2ccccc21)OCC(=O)c1ccc(F)cc1	?	13%	-14%	.	20%	-2%
CCNc1ncc2nc(-c3cc(F)cc(F)c3)c(=O)n(C3CC3)c2n1	11%[0.501 µM]	.	.	15%	.	.
O=C(O)Cn1c(=O)c(-c2ccccc2)nc2ccccc21	.	5%	-10%	10%	56%	9%
Cc1ccc(-n2ncc(C(=O)NCc3ccccc3C)c2-n2cccc2)cc1	-14%[59 µM]	-13%	-11%	.	23%	.
COc1ccc(C(=O)c2cn(Cc3ccccc3F)c3ccc(F)cc3c2=O)cc1	-9%[59 µM]	79µM*	-22%	.	21%	.
CCCC(=O)Nc1nnc(S(=O)(=O)N2CCCCCC2)s1	13µM*	14µM*!	20µM*!	7%	?	4%
CC(=O)N1CCN(c2ccc(C(N)=O)cc2[N+](=O)[O-])CC1	-2%	-8%	-3%	16%	42%	.
O=C(Cn1c(CSc2ccccc2)nc2ccccc21)Nc1ccccc1	18%	1%	.	-21%	.	-6%
COc1ccc(OC)c(NC(=O)CN(C)CC(=O)Nc2ccccc2Br)c1	7.9µM*	45µM*	8.9µM*	?	-3%	0%
CCCN(CCC)C(=O)Cn1c(=O)n(-c2cccc(C(F)(F)F)c2)c(=O)c2c(C)c(C)sc21	-17%[59 µM]	3%	-5%	.	37%	.
COc1c[nH]n(C2CCCCC2)c(=O)c1=O	22µM*	?	20µM*	-4%	7%	-3%
CCOCCCNC(=O)CN1N=C(c2ccc(C)cc2)CCC1=O	26%	0%	-4%	-3%	12%	.
SMILES	G9a block	BAZ2B inh	JMJD2A Tudor inh	Sfp inh	HP1b chromo inh	L3MBTL1 block
CCN(CC)c1ccc(NC(=O)C2CCN(c3nnc(-n4cccc4)s3)CC2)c(C)c1	4µM*	2%[57.1 µM]	-19%	.	16%	.
O=C(O)C(=O)/C(=C\c1ccccc1)c1ccc2ccccc2n1	79µM*	1%	?	-1%	35%	.
CN(C)c1ccc(C=C2C=Cc3ccccc32)cc1	.	.	14µM*	.	?	.
CC(=O)N1c2ccccc2CC1C(=O)N1CCN(c2ccccc2)CC1 (stereo not drawn)	20%[59 µM]	-1%	?	.	17%	.
CCOC(=O)C1=CN(Cc2ccco2)S(=O)(=O)NC1c1cccc(OC)c1 (stereo not drawn)	.	.	-13%	.	74%	-1%
CCN(CC)CCOC(=O)c1ccc(N/C=C(/C#N)c2nc(-c3ccc4c(c3)OCO4)cs2)cc1	?	?	40µM*	20µM*	32µM*	.
Cc1ccc(-n2c(COc3cccc(C)c3)n[nH]c2=S)cc1	4.5µM*	-30%	-21%	-25%	45%	-15%
COC(=O)c1ccc2c(=O)n(CCN3CCOCC3)c(SCC(=O)Nc3ccc(OC)cc3OC)nc2c1	1%[59 µM]	-10%	45µM*	7%	?	.
CN1/C(=C\C(=O)c2cccnc2)Sc2ccccc21	28µM*	-2%	3%	22µM*	49%	11%
CCOCC(=O)Nc1nnc(COCC)s1	3%[59 µM]	6%	-21%	4%	-11%	7%
COc1ccc(SCC(CC(C)C)N2CCN(CCc3ccccc3)CCC2=O)cc1 (stereo not drawn)	.	.	?	?	28%	.
CC1Cc2ccccc2C(CCc2ccccc2)=N1 (stereo not drawn)	-12%[2.33 µM]	0%	0%	6%	75%	.
C/C(CC(=O)NCc1ccco1)=N\NC(=O)c1ccc(Cl)cc1Cl	-8%	?	2%	-8%	13%	.
COc1cccc(-c2csc(N3CCN(C(=S)Nc4ccc(Cl)cc4)CC3)n2)c1	?	26%	-24%	45µM*	-6%	19%
CCOc1ccccc1C1NC(c2ccc3c(c2)OCO3)=CC(c2ccccc2O)N1 (stereo not drawn)	.	.	-18%[57.1 µM]	.	8%[57 µM]	.
